The values that follow come from article PMC7862700, “An all-to-all approach to the identification of sequence-specific readers for epigenetic DNA modifications on cytosine”.

Holding throughout (test): DAPPL (digital affinity profiling via proximity ligation, sequencing); 10 mM Tris-HCl pH 7.5, 50 mM NaCl, 1 mM DTT, 4% glycerol, room temperature, 30 min; GST-TFs on glutathione beads, 16-mer random dsDNA library, 0.1% formaldehyde crosslink after washing; high values mean tight binding
Common to all, as to settings: protein: recombinant; tags: N-terminal GST; dsDNA, one strand shown

One assay addresses T1, FLI1 (Homo sapiens, UniProt Q01543 1-452).
T1 sequence: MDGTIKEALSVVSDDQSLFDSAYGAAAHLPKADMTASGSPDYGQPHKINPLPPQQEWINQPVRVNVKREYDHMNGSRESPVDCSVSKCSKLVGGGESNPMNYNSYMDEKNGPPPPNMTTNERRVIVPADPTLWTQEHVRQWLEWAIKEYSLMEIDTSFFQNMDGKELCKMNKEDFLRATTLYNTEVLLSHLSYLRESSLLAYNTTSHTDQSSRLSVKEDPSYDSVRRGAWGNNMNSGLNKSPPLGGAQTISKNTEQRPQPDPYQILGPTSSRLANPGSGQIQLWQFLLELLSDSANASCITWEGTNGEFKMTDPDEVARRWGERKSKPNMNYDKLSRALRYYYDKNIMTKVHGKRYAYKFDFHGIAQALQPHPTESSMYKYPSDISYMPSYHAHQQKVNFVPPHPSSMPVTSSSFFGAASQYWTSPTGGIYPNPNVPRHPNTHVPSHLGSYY
Summed up:
(§1)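 Human transcription factors fused to GST were expressed in yeast, captured on glutathione beads, given DNA barcodes and pooled with a GST-only negative control. Pools were incubated with 200 nmole of a 16-mer random double-stranded DNA library in Tris/NaCl/DTT/glycerol buffer at room temperature for 30 min. They were then washed, crosslinked with 0.1% formaldehyde, proximity-ligated (BsaI/T4 ligase, 1 h, 37 °C), PCR-amplified and sequenced on an Illumina NextSeq500. Binding signal is each 6-mer's read frequency for a factor divided by its frequency for the GST control.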

The next assay deals with T2, GABPA (Homo sapiens, UniProt Q06546 1-454).
T2 sequence: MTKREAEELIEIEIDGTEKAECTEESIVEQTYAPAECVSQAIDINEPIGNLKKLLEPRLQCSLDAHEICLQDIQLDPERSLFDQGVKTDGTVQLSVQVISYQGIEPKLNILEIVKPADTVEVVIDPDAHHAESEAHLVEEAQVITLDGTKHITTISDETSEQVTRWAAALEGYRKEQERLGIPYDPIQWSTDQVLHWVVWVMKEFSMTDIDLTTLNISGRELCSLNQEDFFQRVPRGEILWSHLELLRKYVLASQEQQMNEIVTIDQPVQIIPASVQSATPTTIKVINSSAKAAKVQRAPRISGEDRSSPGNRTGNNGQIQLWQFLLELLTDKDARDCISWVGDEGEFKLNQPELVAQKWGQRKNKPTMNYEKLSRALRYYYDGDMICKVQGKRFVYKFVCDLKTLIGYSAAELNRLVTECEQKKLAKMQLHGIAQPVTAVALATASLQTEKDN
An outline of the steps:
as §1

Another assay deals with T3, ERG (Homo sapiens, UniProt P11308 1-479).
T3 sequence: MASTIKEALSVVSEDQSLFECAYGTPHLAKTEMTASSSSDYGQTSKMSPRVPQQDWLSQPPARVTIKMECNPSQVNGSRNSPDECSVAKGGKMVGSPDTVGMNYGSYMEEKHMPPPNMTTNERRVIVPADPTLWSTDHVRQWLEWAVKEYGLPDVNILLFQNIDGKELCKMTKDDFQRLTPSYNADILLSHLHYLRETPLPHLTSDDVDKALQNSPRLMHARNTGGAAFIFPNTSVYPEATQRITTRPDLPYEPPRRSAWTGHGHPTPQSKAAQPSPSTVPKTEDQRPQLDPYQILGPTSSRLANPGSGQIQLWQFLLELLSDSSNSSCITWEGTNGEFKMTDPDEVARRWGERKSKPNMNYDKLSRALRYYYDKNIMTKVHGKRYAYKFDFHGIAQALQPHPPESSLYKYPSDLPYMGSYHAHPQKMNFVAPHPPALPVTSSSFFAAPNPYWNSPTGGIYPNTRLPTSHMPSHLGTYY
An outline of the steps: as §1

The next assay addresses ELF1 (Homo sapiens, UniProt P32519 1-619). An outline of the steps:
as §1

A further assay deals with T4, EHF (Homo sapiens, UniProt Q9NZC4 1-300).
T4 sequence: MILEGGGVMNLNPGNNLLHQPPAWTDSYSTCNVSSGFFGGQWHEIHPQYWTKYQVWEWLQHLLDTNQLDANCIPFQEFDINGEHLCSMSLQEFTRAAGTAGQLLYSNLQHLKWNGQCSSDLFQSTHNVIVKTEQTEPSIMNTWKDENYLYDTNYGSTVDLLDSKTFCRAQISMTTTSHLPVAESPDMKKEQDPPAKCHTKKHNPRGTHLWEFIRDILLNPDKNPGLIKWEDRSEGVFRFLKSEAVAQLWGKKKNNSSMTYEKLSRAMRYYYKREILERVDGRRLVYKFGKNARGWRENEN
An outline of the steps:
as §1

The target of the next assay is SPIB (Homo sapiens, UniProt Q01892 1-262). Summed up:
as §1

In the next assay the target is T5, ELK3 (Homo sapiens, UniProt P41970 1-407).
T5 sequence: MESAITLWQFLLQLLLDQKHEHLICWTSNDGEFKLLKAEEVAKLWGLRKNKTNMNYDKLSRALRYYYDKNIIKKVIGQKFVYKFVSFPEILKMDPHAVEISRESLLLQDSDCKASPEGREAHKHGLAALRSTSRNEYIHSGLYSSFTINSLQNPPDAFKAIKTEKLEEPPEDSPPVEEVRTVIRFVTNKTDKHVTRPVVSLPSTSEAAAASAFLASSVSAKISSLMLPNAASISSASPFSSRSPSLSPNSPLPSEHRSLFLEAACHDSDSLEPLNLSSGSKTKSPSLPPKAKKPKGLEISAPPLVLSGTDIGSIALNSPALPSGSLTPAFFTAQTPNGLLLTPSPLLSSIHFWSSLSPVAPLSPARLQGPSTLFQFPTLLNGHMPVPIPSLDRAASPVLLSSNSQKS
Summed up: as §1

The target in a further assay is T6, SPIC (Homo sapiens, UniProt Q8N5J4 1-248).
T6 sequence: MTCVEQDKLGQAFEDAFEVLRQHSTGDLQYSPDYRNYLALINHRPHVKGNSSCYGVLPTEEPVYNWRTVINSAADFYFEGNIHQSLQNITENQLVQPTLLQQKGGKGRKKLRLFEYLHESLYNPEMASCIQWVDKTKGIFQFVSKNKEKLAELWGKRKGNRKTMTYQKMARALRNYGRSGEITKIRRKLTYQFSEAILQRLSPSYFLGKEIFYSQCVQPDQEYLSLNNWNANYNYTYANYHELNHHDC
Summed up: as §1

For the next assay, the target named is ELF4 (Homo sapiens, UniProt Q99607 1-663). Summed up:
as §1

The target in a further assay is T7, ELK4 (Homo sapiens, UniProt P28324-2 1-405).
T7 sequence: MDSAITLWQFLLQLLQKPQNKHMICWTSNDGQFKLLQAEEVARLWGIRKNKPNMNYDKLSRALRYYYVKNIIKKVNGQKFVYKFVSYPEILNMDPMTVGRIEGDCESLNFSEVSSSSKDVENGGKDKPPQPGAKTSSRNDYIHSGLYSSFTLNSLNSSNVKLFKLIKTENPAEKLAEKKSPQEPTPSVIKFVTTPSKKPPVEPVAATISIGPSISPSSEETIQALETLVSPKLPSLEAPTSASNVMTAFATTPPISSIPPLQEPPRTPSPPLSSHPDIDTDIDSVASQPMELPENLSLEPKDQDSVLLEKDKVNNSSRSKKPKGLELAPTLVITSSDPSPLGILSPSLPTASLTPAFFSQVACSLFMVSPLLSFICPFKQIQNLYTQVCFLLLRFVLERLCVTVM
Summed up:
as §1

In a further assay the target is T8, ETV2 (Homo sapiens, UniProt O00321 1-342).
T8 sequence: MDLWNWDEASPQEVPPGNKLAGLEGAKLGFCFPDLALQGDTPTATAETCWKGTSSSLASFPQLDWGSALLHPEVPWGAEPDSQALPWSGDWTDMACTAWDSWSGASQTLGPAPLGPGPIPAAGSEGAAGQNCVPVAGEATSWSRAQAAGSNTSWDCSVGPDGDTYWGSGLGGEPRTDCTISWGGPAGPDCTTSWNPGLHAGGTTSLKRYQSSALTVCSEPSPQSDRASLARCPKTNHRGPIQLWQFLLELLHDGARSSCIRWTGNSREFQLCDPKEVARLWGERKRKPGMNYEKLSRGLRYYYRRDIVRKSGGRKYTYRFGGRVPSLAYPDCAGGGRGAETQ
An outline of the steps: as §1

A further assay has as its target T9, ELF3 (Homo sapiens, UniProt P78545 1-371).
T9 sequence: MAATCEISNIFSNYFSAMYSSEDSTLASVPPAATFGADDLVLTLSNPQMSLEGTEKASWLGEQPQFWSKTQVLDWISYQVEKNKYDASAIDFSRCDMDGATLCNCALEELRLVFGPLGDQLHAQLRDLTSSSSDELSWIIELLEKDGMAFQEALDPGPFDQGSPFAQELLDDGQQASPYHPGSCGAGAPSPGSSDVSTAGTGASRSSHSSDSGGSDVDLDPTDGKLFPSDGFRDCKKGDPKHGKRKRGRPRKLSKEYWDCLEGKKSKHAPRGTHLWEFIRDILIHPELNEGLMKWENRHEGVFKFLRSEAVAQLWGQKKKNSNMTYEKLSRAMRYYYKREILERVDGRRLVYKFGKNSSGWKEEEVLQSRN
Summed up: as §1

A further assay addresses T10, ERF (Homo sapiens, UniProt P50548 1-548).
T10 sequence: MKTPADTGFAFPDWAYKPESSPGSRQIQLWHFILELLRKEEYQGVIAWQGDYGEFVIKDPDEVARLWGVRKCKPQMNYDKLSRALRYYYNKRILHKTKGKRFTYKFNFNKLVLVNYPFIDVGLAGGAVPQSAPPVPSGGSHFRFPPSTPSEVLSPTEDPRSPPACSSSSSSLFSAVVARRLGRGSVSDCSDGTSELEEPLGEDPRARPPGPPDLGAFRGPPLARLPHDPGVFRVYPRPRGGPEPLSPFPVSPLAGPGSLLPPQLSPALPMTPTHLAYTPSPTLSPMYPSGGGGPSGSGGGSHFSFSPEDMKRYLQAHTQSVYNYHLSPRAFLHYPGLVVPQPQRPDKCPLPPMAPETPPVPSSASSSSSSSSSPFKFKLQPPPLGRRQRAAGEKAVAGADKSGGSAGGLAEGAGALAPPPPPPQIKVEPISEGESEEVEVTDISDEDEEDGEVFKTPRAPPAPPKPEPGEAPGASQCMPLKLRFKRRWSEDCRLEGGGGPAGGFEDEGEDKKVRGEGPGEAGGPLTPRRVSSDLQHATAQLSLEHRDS
Summed up: as §1

The next assay concerns the target T11, ETV3L (Homo sapiens, UniProt Q6ZN32 1-361).
T11 sequence: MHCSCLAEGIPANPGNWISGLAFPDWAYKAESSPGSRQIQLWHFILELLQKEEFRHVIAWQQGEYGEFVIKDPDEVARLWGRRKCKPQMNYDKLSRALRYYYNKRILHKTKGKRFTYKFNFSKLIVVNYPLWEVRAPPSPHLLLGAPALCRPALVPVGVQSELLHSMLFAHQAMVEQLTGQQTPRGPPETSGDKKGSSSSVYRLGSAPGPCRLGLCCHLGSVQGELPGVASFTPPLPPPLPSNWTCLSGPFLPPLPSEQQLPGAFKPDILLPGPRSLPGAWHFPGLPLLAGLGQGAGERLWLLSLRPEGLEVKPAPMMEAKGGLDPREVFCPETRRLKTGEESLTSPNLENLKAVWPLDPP
Summed up:
as §1

Another assay concerns the target T12, ETV7 (Homo sapiens, UniProt Q9Y603 1-341).
T12 sequence: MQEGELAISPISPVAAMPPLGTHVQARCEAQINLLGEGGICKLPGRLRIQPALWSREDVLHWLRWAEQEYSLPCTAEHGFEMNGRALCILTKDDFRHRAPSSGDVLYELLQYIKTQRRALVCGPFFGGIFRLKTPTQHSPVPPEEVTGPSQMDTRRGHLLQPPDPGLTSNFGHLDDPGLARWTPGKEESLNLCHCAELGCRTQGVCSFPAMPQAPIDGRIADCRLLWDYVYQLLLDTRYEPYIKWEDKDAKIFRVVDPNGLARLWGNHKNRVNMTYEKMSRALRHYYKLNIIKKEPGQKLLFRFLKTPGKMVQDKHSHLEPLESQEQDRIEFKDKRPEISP
Summed up: as §1

The target in a further assay is ETV6 (Homo sapiens, UniProt P41212 1-452). An outline of the steps: as §1
Chain of ETV6 (P41212 whole entry): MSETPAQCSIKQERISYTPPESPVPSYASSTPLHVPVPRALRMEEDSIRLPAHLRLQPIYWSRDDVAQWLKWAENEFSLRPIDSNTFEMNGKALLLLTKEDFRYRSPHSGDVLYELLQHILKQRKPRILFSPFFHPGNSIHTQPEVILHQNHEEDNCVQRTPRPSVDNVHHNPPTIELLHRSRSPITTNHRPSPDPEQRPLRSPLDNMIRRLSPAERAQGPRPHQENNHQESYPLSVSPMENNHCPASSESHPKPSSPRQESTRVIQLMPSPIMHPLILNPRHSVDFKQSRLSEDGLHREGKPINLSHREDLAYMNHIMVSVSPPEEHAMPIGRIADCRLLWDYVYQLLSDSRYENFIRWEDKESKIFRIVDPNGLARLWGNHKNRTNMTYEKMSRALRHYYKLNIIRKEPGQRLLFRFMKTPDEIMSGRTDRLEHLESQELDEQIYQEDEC

Chain of SPIB (Q01892 whole entry): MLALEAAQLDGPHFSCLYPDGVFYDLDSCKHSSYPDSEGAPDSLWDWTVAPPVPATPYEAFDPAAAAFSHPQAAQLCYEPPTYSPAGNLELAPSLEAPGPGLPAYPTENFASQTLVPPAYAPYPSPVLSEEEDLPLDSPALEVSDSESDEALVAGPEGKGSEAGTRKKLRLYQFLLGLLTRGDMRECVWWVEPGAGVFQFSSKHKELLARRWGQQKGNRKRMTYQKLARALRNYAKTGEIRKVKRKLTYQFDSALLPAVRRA
Chain of ELF1 (P32519 whole entry): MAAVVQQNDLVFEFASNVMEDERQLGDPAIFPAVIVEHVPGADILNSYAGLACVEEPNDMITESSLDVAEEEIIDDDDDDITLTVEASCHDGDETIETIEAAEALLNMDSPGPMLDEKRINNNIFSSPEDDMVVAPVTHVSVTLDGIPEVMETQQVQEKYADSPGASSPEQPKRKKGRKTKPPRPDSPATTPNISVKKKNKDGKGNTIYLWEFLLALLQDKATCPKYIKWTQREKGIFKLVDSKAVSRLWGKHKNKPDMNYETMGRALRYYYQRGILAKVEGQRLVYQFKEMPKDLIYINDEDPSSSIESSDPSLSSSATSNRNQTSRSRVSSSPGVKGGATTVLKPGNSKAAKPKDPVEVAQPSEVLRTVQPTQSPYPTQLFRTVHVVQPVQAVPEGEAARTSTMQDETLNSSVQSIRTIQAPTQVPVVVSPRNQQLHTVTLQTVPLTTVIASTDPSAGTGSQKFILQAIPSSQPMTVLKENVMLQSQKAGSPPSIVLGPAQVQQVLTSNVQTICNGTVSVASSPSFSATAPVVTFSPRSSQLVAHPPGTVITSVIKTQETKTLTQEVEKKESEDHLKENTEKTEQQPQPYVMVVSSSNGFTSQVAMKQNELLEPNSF
Chain of ELF4 (Q99607 whole entry): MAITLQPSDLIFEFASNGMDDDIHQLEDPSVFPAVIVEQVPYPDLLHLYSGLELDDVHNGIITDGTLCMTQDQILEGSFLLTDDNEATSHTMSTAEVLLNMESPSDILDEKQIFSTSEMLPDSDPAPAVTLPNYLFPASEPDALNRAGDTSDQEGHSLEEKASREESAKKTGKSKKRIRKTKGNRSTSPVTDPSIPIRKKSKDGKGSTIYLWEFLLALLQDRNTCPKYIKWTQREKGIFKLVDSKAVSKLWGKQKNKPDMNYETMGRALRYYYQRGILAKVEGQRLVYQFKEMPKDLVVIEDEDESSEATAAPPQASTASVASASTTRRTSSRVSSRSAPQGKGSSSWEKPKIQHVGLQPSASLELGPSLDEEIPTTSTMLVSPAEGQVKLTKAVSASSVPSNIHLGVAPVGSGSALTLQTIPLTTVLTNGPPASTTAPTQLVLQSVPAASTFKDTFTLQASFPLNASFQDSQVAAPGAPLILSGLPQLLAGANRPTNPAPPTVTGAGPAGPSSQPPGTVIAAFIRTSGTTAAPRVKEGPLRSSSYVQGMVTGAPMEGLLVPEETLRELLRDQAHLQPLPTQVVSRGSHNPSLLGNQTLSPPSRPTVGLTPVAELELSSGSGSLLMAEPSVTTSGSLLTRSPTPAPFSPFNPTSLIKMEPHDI

On to CATTGC, for which the binding signal with FLI1 is 1.22 fold enrichment (6-mer frequency, TF over GST control); with GABPA it was 1.08 fold enrichment (6-mer frequency, TF over GST control); with ERG, 1.11 fold enrichment (6-mer frequency, TF over GST control); in the assay with ELF1, 1.09 fold enrichment (6-mer frequency, TF over GST control); with EHF, 1.15 fold enrichment (6-mer frequency, TF over GST control); with SPIB it was 1 fold enrichment (6-mer frequency, TF over GST control). For the same sequence, the binding signal was 1.15 fold enrichment (6-mer frequency, TF over GST control) with ELK3; 1.16 fold enrichment (6-mer frequency, TF over GST control) with SPIC; 1.11 fold enrichment (6-mer frequency, TF over GST control) with ELF4; 1.04 fold enrichment (6-mer frequency, TF over GST control) in the assay with ELK4; 1.3 fold enrichment (6-mer frequency, TF over GST control) in the assay with ETV2; 1.04 fold enrichment (6-mer frequency, TF over GST control) in the assay with ELF3. Also, the binding signal is 1.11 fold enrichment (6-mer frequency, TF over GST control) in the assay with ERF; 1.08 fold enrichment (6-mer frequency, TF over GST control) in the assay with ETV3L; 1.14 fold enrichment (6-mer frequency, TF over GST control) in the assay with ETV7; 1.09 fold enrichment (6-mer frequency, TF over GST control) with ETV6.
